# Assay outcomes (PubChem)
# A selection: hits, their analogues and other compounds. The true share with any hit is near 3.5%.
# Pf apPOL block: Pf-apPOL inhibitors, biochemical, fluorescence. Plasmodium falciparum apicoplast DNA polymerase (apPOL). Recombinant Pf-apPOL, molecular beacon fluorescence, 1.5 h. inhibition, % at 10 µM. 210,000 tested, 0.25% active. AID 1794808, 2022
# mHTT CaM bind: mutant huntingtin-calmodulin interaction inhibitors – biochemical, AlphaScreen, primary screen. 190,000 tested, 3.6% active. AlphaScreen His-mHTT/GST-CaM binding, luminescence. inhibition, % at 15 µM;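 also: 0% = both proteins with DMSO and 100% = one protein alone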
# Numbers without * were called inactive; · = not tested or not shown. Rule as the data show it: active = inhibition above about 50%; inactive = the rest.
SMILES,Pf apPOL block,mHTT CaM bind
O=C(c1ccc2c(c1)OCO2)N1CCC(c2nnc(C3CC3)o2)CC1,-4.3,-17.5
Cc1ccc(OCC(O)CNC(C)C)cc1 (stereo not drawn),1.6,-9.3
CCn1cc2c3c(cccc31)CN(C(=O)Nc1ccccc1Cl)CC2,-4.4,48.4
COc1cc(C(C2=C(O)CC(C)(C)CC2=O)C2C(=O)CC(C)(C)CC2=O)ccc1O (stereo not drawn),-0.4,18.0
CC(C)n1cc2cc(C(=O)NCc3ccc(Cl)cc3)sc2c1,-0.6,73.0*
Cc1cc(S(=O)(=O)N2CCN(S(=O)(=O)c3ccc(Cl)c(C)c3)CC2)ccc1Cl,-4.2,-2.0
c1coc(-c2nccs2)c1,2.5,·
CCC(=O)Nc1nc(C)c(-c2csc(Nc3ccccc3OC)n2)s1,27.6,41.2
O=C(Nc1ccc(S(=O)(=O)Nc2ccccc2)cc1)c1ccc([N+](=O)[O-])cc1,0.1,-6.6
COc1ccc(-c2cc(C(F)(F)F)n3nc(C(=O)O)c(Cl)c3n2)cc1,-5.3,64.0*
Cc1cc(=O)n(CC(=O)Nc2ccccc2)c(N2CCCCC2)n1,-1.7,-15.0
NNC(=O)C(NC(=O)c1ccc([N+](=O)[O-])cc1)C12CC3CC(CC(C3)C1)C2 (stereo not drawn),-2.7,3.9
O=C(CCSc1ccc(Cl)cc1)N1CCN(c2ccc(F)cc2)CC1,-6.3,15.2
Cc1[nH]c2ccccc2c1C(Nc1nccs1)c1ccc2c(c1)OCO2 (stereo not drawn),7.3,83.0*
O=c1oc2ccccc2cc1-c1cccc(N=Cc2ccccc2O)c1,-3.2,6.0
Cc1ccc(S(=O)(=O)N=C2C=C(Br)C(=O)C(Br)=C2)cc1,0.2,45.0
Cc1[nH]nc2nc(SCC(=O)NCc3ccco3)n(-c3ccc(Br)cc3)c(=N)c12,-2.1,80.0*
COc1ccc(C(CCN2CCN(c3ccccc3)CC2)c2c(O)cc(OC)cc2OC)cc1 (stereo not drawn),-7.2,71.8*
COc1ccc2c(c1)CC/C(=C\c1ccccc1C)C2=O,-6.1,-38.0
CC(C)c1ccc(CN2CC(C(=O)Nc3nc4ccccc4s3)CC2=O)cc1 (stereo not drawn),-3.9,100.0*
COc1cccc(CNC(=O)c2cc3ccccn3c2)c1,2.6,19.2
COc1ccc(C2C=C(c3ccc(Br)s3)Nc3ncnn32)cc1OC (stereo not drawn),-6.0,57.0*
Cc1ccc(NC=CC(=O)c2ccc(Br)cc2)cc1,-4.3,2.0
FC(F)(F)c1cccc(N2COc3ccc(Cl)cc3C2)c1,-2.2,49.0
Cc1ccccc1CNc1ccc2c(c1)OCO2,5.6,90.9*
SMILES,Pf apPOL block,mHTT CaM bind
Cc1ccc(Cl)cc1NC(=O)C1CC(=O)N(CCc2c[nH]c3ccc(F)cc23)C1 (stereo not drawn),-3.6,88.8*
O=C(c1ccc(F)c(F)c1)N1CC(C(=O)N2CCN(C3CCCCC3)CC2)C1,-2.5,-5.2
CCOC(=O)C1CCN(c2nc(-c3cccc(C)c3)nnc2C)CC1,-1.0,57.9*
O=C(NC1CCCC1)c1nc(-c2ccc(N3CCCCCC3)cc2)no1,-2.1,-8.5
CC(C)CCNC(=O)c1cc2ccncc2[nH]1,-7.6,0.7
CCC(=O)NCCc1csc(C2CCN(C(=O)Cc3ccccc3C)CC2)n1,-0.4,5.0
OC(COCC1CC2CCC1C2)CN1CCN(C(c2ccccc2)c2ccccc2)CC1 (stereo not drawn),1.8,62.3*
Cc1[nH]nc2c1C(c1ccc(Cl)cc1)CC(=O)N2 (stereo not drawn),-22.1,-1.0
COc1ccc(OC)c(CN2CCc3nc(N4CCN(c5ccccn5)CC4)ncc3C2)c1,-1.6,50.1*
CCOc1ccc(N=C2C(=O)Nc3ccccc32)cc1,-1.5,35.0
OC(COCC12CC3CC(CC(C3)C1)C2)CN1CCN(c2cccc(Cl)c2)CC1 (stereo not drawn),-2.6,98.7*
CCOc1ccc(C2C(C#N)=C(C(C#N)C#N)NC(O)(C3CC3)C2[n+]2ccc(C)cc2)cc1 (stereo not drawn),-2.8,17.0
CCCN1C(=O)/C(=C\c2nc3ccccc3c(=O)n2-c2ccccc2[N+](=O)[O-])c2ccccc21,-15.9,38.0
COc1ccccc1CCC(=O)N1CCC(c2nc(C(=O)N3CCOCC3)c(C)o2)CC1,-0.1,15.6
CCOc1ccc(S(=O)(=O)N2CCCC2C(=O)NCCc2csc(C)n2)cc1 (stereo not drawn),-3.4,1.8
O=C(Nc1ccc(S(=O)(=O)Nc2cccc(Cl)c2Cl)cc1)c1ccc([N+](=O)[O-])cc1,-7.1,61.9*
COc1cccc(Oc2coc3cc(OC(=O)C=Cc4ccccc4)ccc3c2=O)c1,-6.3,62.0*
COc1ccc2oc(C)c(C(=O)O)c2c1,3.1,0.0
COc1ccc(CNC2CCCC2)cc1Br,-7.2,0.5
CC(C)(C)c1ccc(NC=C(C#N)C(=O)c2ccsc2)cc1,-5.3,·
C=CCn1c(SCC(=O)c2cccc([N+](=O)[O-])c2)nnc1-c1cccnc1,-11.2,0.8
CCCN1CCN(CCNC(=O)CC2CCN(c3ccnc(NC)n3)CC2)CC1,-2.4,3.1
O=C(Nc1ccc(Nc2ccccc2)cc1)C1CC1c1ccccc1 (stereo not drawn),-11.0,88.5*
CCC1CCCCN1C(=O)c1c(C)oc2ccn(Cc3ccccc3F)c(=O)c12 (stereo not drawn),1.6,67.7*
O=C(Nc1cccc(F)c1)N1CCC(CCOc2ccncc2)CC1,-5.3,-6.3
SMILES,Pf apPOL block,mHTT CaM bind
COc1cccc(C2C=C(c3cccc(Br)c3)Nc3ncnn32)c1 (stereo not drawn),-6.2,59.0*
COc1ccc(OC)c(NC(=O)c2cc(C)n(CCN(C)C)c2C)c1,-1.3,23.3
O=C(NC(c1ccccc1Cl)c1ccc2cccnc2c1O)c1ccccc1 (stereo not drawn),4.4,73.0*
CC1CCN(C(=O)C2CCC(Cn3c(=O)[nH]c4ccsc4c3=O)CC2)CC1 (stereo not drawn),-2.7,2.0
CC(NC(=O)CC(C(=O)N1CCc2ccccc21)n1ccnc1)C12CC3CC(CC(C3)C1)C2 (stereo not drawn),-4.4,59.0*
O=C(NC1CCCCCCC1)C1c2ccccc2C(=O)N1Cc1ccc(F)cc1 (stereo not drawn),-11.4,1.0
Cc1c([N+](=O)[O-])c2ccc(O)c(CN(C)C)c2n1-c1ccccc1,2.8,11.5
CC(=O)c1ccc(NC(=O)CN(C)S(=O)(=O)c2ccc3[nH]c4c(c3c2)CCCC4)cc1,-1.9,40.8
C=CCc1ccc(OCC(O)CN2CCN(c3ccc(OC)cc3)CC2)c(OC)c1 (stereo not drawn),-2.6,51.2*
N#CC1=C(N)SC(N)=C(C#N)C1c1cccc2ccccc12,-8.6,15.6
Cc1ccc(N2NC(=O)/C(=C\c3ccccc3OCC#N)C2=O)cc1Cl,1.7,78.0*
O=C(Cc1csc(NC(=O)c2ncccn2)n1)NCc1ccccc1Cl,-17.8,98.3*
CC1CN(C(=O)Cc2c(F)cccc2Cl)CC1c1nc(-c2ccccc2)no1 (stereo not drawn),-2.4,-2.5
CCN1CCN(C(=O)c2cnc(-c3ccccc3)nc2N2CCSCC2)CC1,-12.2,27.0
Cc1cccc(Nc2ccc(N3CCN(C(=O)c4ccc(Br)o4)CC3)nn2)n1,-6.4,-3.9
